aSyn UTR act = Activators via SNCA 5'UTR binding, MLPCN. alpha-synuclein 5'UTR reporter, activators screen. activity score, % (tested at 7.5 µM), hits read low. 300,000 compounds, 7.1% hits. AID 1814, 2009; in the data active means activity score below about -60%
A number is an active result; – = inactive. These entries were drawn from the full list.

SMILES	aSyn UTR act
O=C(CNc1ccccc1)N/N=C/c1c(O)ccc2ccccc12	–
COc1ccc2nc(SCC(=O)Nc3cc(C)on3)c(C#N)cc2c1	-103
O=C(Nc1ccccc1[N+](=O)[O-])c1ccc(S(=O)(=O)N2CCCC2)cc1	-131
CSc1ccc(NC(=O)Nc2cccn(Cc3ccccc3F)c2=O)cc1	-76.1
CCc1ccc(-c2cn3nc(C)c(C)nc3n2)cc1	–
CCOC(=S)SCC(=O)Nc1nc(-c2ccc(Br)cc2)cs1	–
O=C(Nc1ccc2c(c1)OCCO2)c1ccc(Cl)c(S(=O)(=O)N2CCOCC2)c1	-67
Cc1cc(C)nc(Nc2ccc(C(=O)O)cc2)n1	-157
Cc1nc2ccc(NC(=O)c3cncc(Br)c3)cc2s1	-87
COc1ccc(C(=O)COC(=O)c2ccn(C)n2)cc1	-83
Cc1ccc(C)c(NC(=S)c2ccc3ccccc3n2)c1	-288
O=C(CSc1nnc(-c2ccccn2)o1)Nc1ccccc1C(F)(F)F	-104.5
O=C(NC(=O)c1ccccc1)Nc1ccccc1	–
COc1ccc(-c2cc3cc(OC)c(OC)cc3c(C)n2)cc1	-105.4
O=C(/C=C/c1ccc(F)cc1)NCCC1=CCCCC1	-105
Cc1ccc(C(=O)Nc2nccs2)s1	-87.2
CCOc1ccc(-n2nc3ccc(N)cc3n2)cc1	–
O=C(Cc1ccccc1)Nc1ccc(NC(=O)c2ccccc2)nc1	-184
Cc1ccc(OCc2cc(C(=O)N(C)CCc3ccccn3)no2)cc1C	-73
O=C(O)c1ccc(N/N=C/C2=Cc3ccccc3OC2)cc1	-136
Cc1ccc(-c2csc(=S)[nH]2)cc1	-113.3
Cc1ccc(C(=O)NCCc2nnc(SCC(=O)Nc3nc(-c4ccccc4)cs3)n2C)cc1	-64.6
Cn1ccsc1=NC(=O)c1ccc(OC(F)(F)F)cc1	-77.4
O=C(Nc1ccc(Br)cc1F)c1ccc2nsnc2c1	-106
CCOc1ccc(NC(=O)CSc2nccn2C)cc1	-65
SMILES	aSyn UTR act
Cc1ccc(OCc2cc(C(=O)N3CCN(c4ccccc4)CC3)no2)cc1C	-155
N/C(=N\OC(=O)c1ccc2c(c1)OCO2)c1ccc([N+](=O)[O-])cc1	-128
Cc1ccc(/C=C/C(=O)NCCc2ccccc2)o1	-99
CCC(=O)NC(=S)Nc1ccc2oc(-c3ccc(OC)cc3)nc2c1	-169
CCC(=O)Nc1ccc2nc(C3CC3)n(Cc3ccccc3)c(=O)c2c1	-201
COc1cc(OC)cc(C(=O)NNC(=O)c2ccccn2)c1	–
Cc1ccc(O)c(C(=O)/C=C/c2ccc3c(c2)OCCO3)c1	-82.4
Cc1ccc(C)c(NC(=S)NC(NC(=O)Cc2cccc3ccccc23)C(Cl)(Cl)Cl)c1 (configuration not stated)	–
CCOC(=O)c1ccc(-c2ccc(C=O)o2)cc1	-146.3
Cc1nc2ccccn2c1C(=O)N=Nc1c(O)[nH]c2ccccc12	-103
COc1cccc(C=O)c1OCCCOc1cccc2cccnc12	-129
Cc1ccc(O)c(/C=N/NC(=O)c2[nH]ncc2Br)c1	-113
O=C(Nc1ccccc1)Nc1ccccc1Br	-94
S=c1[nH]c(-c2ccccc2)cn1/N=C/c1ccccc1Br	-83.1
COc1ccc(CNCCC(c2ccc(OC(C)C)cc2)c2ccccc2OC)cc1 (configuration not stated)	–
Brc1ccc(COc2cccc3cccnc23)cc1	-81
O=C(NNC(=S)Nc1ccccc1)c1cccs1	-231
O=C(Oc1ccc(OC(=O)C2CCC2)cc1)C1CCC1	-65
S=C(NNc1ccc2ccccc2c1)NC1CCCCC1	-217
COc1ccc(-c2csc(NC(=S)NC(=O)/C=C/c3ccco3)n2)cc1Br	–
C(=N\Nc1ncnc2ccccc12)/c1ccccc1	-212
CSc1ccc(/C=N/N2CCN(C)CC2)cc1	-95
COc1cccc(C(=O)NCCC2=CCCCC2)c1OC	-117
COc1cccc(NS(=O)(=O)NC(=O)c2cn(C)c3ccccc23)c1	-69
CCCCN(C(=O)NC(=O)Nc1nc2ccc(OC)cc2s1)S(C)(=O)=O	-83
SMILES	aSyn UTR act
O=C(Nc1ccccc1)Nc1ccc(Br)c(Cl)c1	-126
CCOC(=O)c1c(C)[nH]c(N=Nc2ccc(C)cc2)c1C	-271
Fc1ccc(CNc2ccccn2)cc1	-78
CCOC(=O)c1ccc(NC(=O)c2cnccn2)cc1	-67
CSc1cccc(NC(=O)/C=C/c2ccccc2)c1	-226
C/C(CC(=O)Nc1cc(C)ccn1)=N\NC(=O)COc1cccc(C)c1	-110
COc1ccc2c(c1)oc(=O)c1cc(OC)ccc12	-181.9
O=C(CCSc1ccc(Cl)cc1)N1CCCCCC1	-133
CCOC(=O)c1cnc(SCc2ccc(C)cc2)nc1N	-179.4
O=C(Nc1cccc(Cl)c1)N1CCN(Cc2ccccc2)CC1	-159
CC(C)(C)n1cnc2cc(NS(=O)(=O)c3ccccc3)ccc21	-74
CCOc1ccc(/C=N/N(C)c2ccccc2)cc1OC	-250
Cc1nn(-c2ccccc2)c(Cl)c1/C=N\NC(=O)c1cnccn1	-106
O=C(/C=C/Nc1cccc(F)c1)c1ccco1	-264.0
O=C(O)c1cccc(COc2ccccc2Cl)c1	–
O=C(N/N=C1\CCc2ccccc21)c1ccccc1Cl	-129
O=C(CN1C(=O)c2ccccc2S1(=O)=O)c1ccc(O)c(O)c1	–
CCOc1ccc(NC(=O)c2ccc(Br)o2)c([N+](=O)[O-])c1	-129
O=C(Nc1ccc2c(c1)OCCO2)c1ccc(CN2CCOCC2)cc1	-148
O=C(Nc1ccccc1)Nc1nnc(-c2ccccc2)o1	-63
CC1=NN(C(N)=S)C(=O)C1N=Nc1cccc(C)c1 (configuration not stated)	-75
CCn1c(SCC(=O)Nc2ccc(C(C)=O)cc2)nc2nc3c(cc2c1=O)COC(C)(C)C3	-83
Cc1cc(NC(=O)CCCS(=O)(=O)c2nc(-c3cccs3)cc(C(F)(F)F)n2)no1	-92
CN(C)c1ccnc2sc(C(=O)c3ccc(Br)cc3)c(N)c12	-85
Cc1ccc(NC(=S)NCCCN2CCOCC2)cc1	-63
SMILES	aSyn UTR act
COc1cccc(NC(=O)C(=O)NCCc2ccc(F)cc2)c1	-109
COc1ccc2nc(NC(=O)CSc3nnc(-c4ccoc4C)n3C)sc2c1	-134
O=C(O)c1ccc(N/N=C/c2cn(Cc3ccc(F)cc3)c3ccccc23)cc1	-68.9
COc1ccc(NC(=O)/C=C/c2cccc(Br)c2)cn1	-190
CN(C)c1ccc(/C=N/NC(=S)NCc2ccccc2)cc1	-85.2
Cc1ccc2nc(SCn3nnc4ccccc4c3=O)[nH]c2c1	-139
O=C(Oc1ccccc1/C=C\C(=O)c1cc2ccccc2o1)c1cccc(F)c1	-234
COc1cc(SC)ccc1C(=O)Nc1cccc(C)n1	-87.5
C#CCn1c(C)cc(C)c(S(=O)(=O)c2ccccc2)c1=O	-73
Cc1ccc(NC(=O)c2cncc(Br)c2)c(O)c1	-196
Cc1nc2ccc(NC(=O)Cc3cccs3)cc2s1	-148
O=C(N/N=C\c1c(O)ccc2ccccc12)c1cncc(Br)c1	–
CCOc1ccc(-c2cc(C(=O)OC)[nH]n2)cc1	-103.2
O=C(NCCc1ccc(F)cc1)Nc1ccc2c(c1)OCO2	-139
Cc1ccc(CSCC(=O)Nc2ccccc2C(=O)O)cc1	-94
COc1ccc2nc(SCC(=O)N3CCCCC3)c(C#N)cc2c1	-107

High-throughput results: PubChem BioAssay, Broad Institute
